Compounds without any hit were thinned out: in the full panel of roughly 79,000, 15% have a hit. Active and inactive are the calls of the source. No stated cut-off is given here; in the data, active means growth inhibition above about 70%; inactive means the rest.
Key:
[1] = NCI Yeast Anticancer Drug Screen. Data for the rad50 strain (AID 155);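 further: 0% = growth of vehicle-only cultures of the same strain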; conditions: S. cerevisiae rad50 strain growth inhibition, active compounds read high
How it was run: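 Relative growth inhibition (compound vs vehicle) was measured in yeast with a defined repair-gene alteration.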

[2] = NCI Yeast Anticancer Drug Screen. Data for the mec2-1 strain (AID 157); conditions: S. cerevisiae mec2-1 strain, active compounds read high
How it was run: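 Readout is yeast growth inhibition, normalised to vehicle-treated controls, in the mec2-1 strain exposed to compound.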

[3] = NCI Yeast Anticancer Drug Screen. Data for the sgs1 mgt1 strain (AID 161);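 further: 0% = growth of cultures given vehicle only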; conditions: S. cerevisiae sgs1 mgt1 strain, active compounds read high
How it was run: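 Growth of a repair-deficient yeast mutant was monitored after compound treatment and expressed as inhibition relative to vehicle-treated cultures.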

[4] = NCI Yeast Anticancer Drug Screen. Data for the cln2 rad14 strain (AID 165);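 further: 0% = growth equal to vehicle treated cultures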; conditions: S. cerevisiae cln2 rad14 strain, active compounds read high
How it was run: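 Relative to vehicle controls, growth inhibition of compound-treated cln2 rad14 yeast was recorded.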

[5] = NCI Yeast Anticancer Drug Screen. Data for the bub3 strain (AID 167); conditions: S. cerevisiae bub3 mutant strain, active compounds read high
How it was run: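 Screening used yeast with an engineered genetic alteration affecting cell cycle control. Compound-exposed cultures were compared with vehicle cultures, and reduced growth was taken as inhibition.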

[6] = NCI Yeast Anticancer Drug Screen. Data for the mlh1 rad18 strain (AID 175); conditions: S. cerevisiae mlh1 rad18 strain growth inhibition, active compounds read high
How it was run: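 Test agents were incubated with a yeast strain of defined genotype (DNA damage repair defect). Inhibition of growth was derived by comparison with vehicle-exposed cultures.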

[7] = at 5.0 µM (retest, dose inferred, filed as 0.5)
[8] = at 50.0 µM (retest, dose inferred, filed as 5.0)

Measured: growth inhibition

NC(=O)c1oc([N+](=O)[O-])c(-c2ccccc2)c1-c1ccccc1
active: [5]; [8] 80% | [5]; at 50.0 µM 92.2% | [6]; [8] 78%
inactive: [1]; [7] 9% | [1]; [8] 38% | [1]; at 50.0 µM 12.4% | [2]; [7] 5% | [2]; [8] 50% | [2]; at 50.0 µM 16.6% | [3]; [7] 14% | [3]; [8] 61% | [3]; at 50.0 µM 55.4% | [4]; [7] -6% | [4]; [8] 10% | [4]; at 50.0 µM -22.6% | [5]; [7] 16% | [6]; [7] 11% | [6]; at 50.0 µM 64.2%

O=S1(=O)C(C(O)(c2ccccc2)c2ccccc2)CCCN1c1ccccc1 (configuration not stated)
inactive: [1]; [7] 4% | [1]; [8] 32% | [2]; [7] -8% | [2]; [8] 0% | [2]; at 50.0 µM 31.4% | [3]; [7] -1% | [3]; [8] 16% | [4]; [7] 1% | [4]; [8] -19% | [4]; at 50.0 µM 12.2% | [5]; [7] 0% | [5]; [8] 3% | [5]; at 50.0 µM 21.4% | [6]; [7] -2% | [6]; [8] -87% | [6]; at 50.0 µM 25.4%
active: [1]; at 50.0 µM 76.5% | [3]; at 50.0 µM 70.5%

CC12CCC(O)CC1=CCC1C2CCC2(C)C(NC(=O)C(Cc3ccc(O)cc3)NC(=O)OCc3ccccc3)CCC12 (configuration not stated)
inactive: [1]; [7] 24% | [1]; at 50.0 µM -7.7% | [2]; [7] 21% | [2]; at 50.0 µM 2.95% | [3]; [7] 22% | [3]; at 50.0 µM -2.85% | [4]; [7] 21% | [4]; at 50.0 µM 38.6% | [5]; [7] -4% | [5]; at 50.0 µM -5.4% | [6]; [7] 41% | [6]; at 50.0 µM -8.2%
active: [1]; [8] 94% | [2]; [8] 97% | [3]; [8] 96% | [4]; [8] 94% | [5]; [8] 93% | [6]; [8] 96%

C[C@H]1CC[C@@H]2[C@@H](C)[C@H]3[C@H](C[C@H]4[C@@H]5CC=C6C[C@@H](O)CC[C@]6(C)[C@H]5CC[C@]34C)N2C1
inactive: [1]; [7] 27% | [1]; at 50.0 µM 58% | [2]; [7] 28% | [3]; [7] 44% | [4]; [7] 28% | [5]; [7] 48% | [6]; [7] 56%
active: [1]; [8] 98% | [2]; [8] 99% | [2]; at 50.0 µM 93.5% | [3]; [8] 99% | [3]; at 50.0 µM 93.2% | [4]; [8] 98% | [4]; at 50.0 µM 91.2% | [5]; [8] 99% | [5]; at 50.0 µM 93% | [6]; [8] 98% | [6]; at 50.0 µM 86.6%

O=C1CCCCC1Sc1ccc(Cl)cc1 (configuration not stated)
inactive: [1]; [7] 1% | [2]; [7] 2% | [3]; [7] 2% | [4]; [7] -4% | [5]; [7] 3% | [6]; [7] 2%
active: [1]; [8] 94% | [1]; at 50.0 µM 91.2% | [2]; [8] 95% | [2]; at 50.0 µM 91.1% | [3]; [8] 87% | [3]; at 50.0 µM 96.3% | [4]; [8] 76% | [4]; at 50.0 µM 76.1% | [5]; [8] 96% | [5]; at 50.0 µM 85.2% | [6]; [8] 94% | [6]; at 50.0 µM 87.5%

Cc1cc(O)c2c(c1)OC1(C)CCC3C(C)(C)CCCC34COC2C14 (configuration not stated)
active: [1]; [8] 97% | [1]; at 50.0 µM 89.5% | [2]; [8] 98% | [2]; at 50.0 µM 87.5% | [3]; [8] 98% | [3]; at 50.0 µM 90.6% | [4]; [8] 98% | [4]; at 50.0 µM 88.5% | [5]; [8] 98% | [5]; at 50.0 µM 85.5% | [6]; [8] 97% | [6]; at 50.0 µM 88.6%
inactive: [1]; [7] 18% | [2]; [7] 16% | [3]; [7] 17% | [4]; [7] 27% | [5]; [7] 6% | [6]; [7] 33%

COc1ccccc1/C=C1\C=Cc2ccccc21
inactive: [1]; [7] -3% | [1]; [8] 6% | [1]; at 50.0 µM 31.9% | [2]; [7] 0% | [2]; [8] -1% | [2]; at 50.0 µM 49.5% | [3]; [7] -4% | [3]; [8] 8% | [3]; at 50.0 µM 44.2% | [4]; [7] -1% | [4]; [8] -14% | [4]; at 50.0 µM 26.2% | [5]; [7] 3% | [5]; [8] -1% | [6]; [7] -3% | [6]; [8] 7%
active: [5]; at 50.0 µM 78% | [6]; at 50.0 µM 70.4%

O=C(O)CCC(c1ccccc1)(c1ccccc1)c1ccccc1
active: [1]; [8] 99% | [1]; at 50.0 µM 99.5% | [2]; [8] 100% | [2]; at 50.0 µM 99.7% | [3]; [8] 99% | [3]; at 50.0 µM 98.9% | [4]; [8] 99% | [4]; at 50.0 µM 99% | [5]; [7] 80% | [5]; at 50.0 µM 99.5% | [6]; [8] 99% | [6]; at 50.0 µM 99.2%
inactive: [1]; [7] 66% | [2]; [7] 53% | [3]; [7] 54% | [4]; [7] -59% | [5]; [8] -50% | [6]; [7] 64%

CCCCn1c(C)nc2cc(C(F)(F)F)cc(N)c21
active: [1]; at 50.0 µM 78.6% | [3]; at 50.0 µM 93.6%
inactive: [1]; [7] 0% | [1]; [8] 41% | [2]; [7] -4% | [2]; [8] 35% | [2]; at 50.0 µM 48.3% | [3]; [7] 0% | [3]; [8] 31% | [4]; [7] -5% | [4]; [8] 8% | [4]; at 50.0 µM 6.6% | [5]; [7] -8% | [5]; [8] 10% | [5]; at 50.0 µM 31.9% | [6]; [7] -11% | [6]; [8] 65% | [6]; at 50.0 µM 43.5%

Reference: PubChem BioAssay (NCI)
